Compound activity: PubChem BioAssay, National Center for Advancing Translational Sciences (NCATS)
TDP1 cell CPT – growth inhibition of DT40 Tdp1-/-;hTDP1 cells with camptothecin (screen for TDP1 inhibitors); chicken DT40 Tdp1-/-;hTDP1 cells + 20 nM CPT, ATP luminescence, 48 h; Potency, µM (series often up to 46.2 µM), most hits filed as inhibitors; hit rate 12% among 420,000; AID 686979; further: nearly all actives have a fitted effect of over 55% in size
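Chicken DT40 Tdp1-/- cells stably complemented with human TDP1 were seeded at 400 cells/well in medium containing 20 nM camptothecin, exposed to pin-transferred compounds, and grown at 37 °C for at least 48 hr. Viability was read as ATP luminescence.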
IL-1B inflam inh – inhibitors of inflammasome signaling (IL-1 beta secretion). THP-1 LPS/ATP IL-1B secretion, AlphaLISA, 16 h; hits give low values. activity change, % at 57.5 µM. hit rate 4.7% among 360,000. AID 743279; in the data active means activity change below about -50%; inconclusive means mostly about -30% to -49%
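THP-1 cells pretreated 1 hr with compounds (up to 57.5 uM final), then stimulated with LPS (250 ng/mL final) plus ATP (1.25 mM final); secreted IL-1B measured by AlphaLISA after 16 hr, decreased signal indicating inhibition.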
TDP1 block – inhibitors of human tyrosyl-DNA phosphodiesterase TDP1; hit rate 0.28% among 350,000; Q9NUW8; Potency, µM (top dose mostly 130 µM), most hits filed as inhibitors; recombinant TDP1, AlphaScreen DNA substrate cleavage; AID 485290; further: nearly all actives have a fitted effect of over 40% in size
Target sequence (Q9NUW8 whole entry, looked up): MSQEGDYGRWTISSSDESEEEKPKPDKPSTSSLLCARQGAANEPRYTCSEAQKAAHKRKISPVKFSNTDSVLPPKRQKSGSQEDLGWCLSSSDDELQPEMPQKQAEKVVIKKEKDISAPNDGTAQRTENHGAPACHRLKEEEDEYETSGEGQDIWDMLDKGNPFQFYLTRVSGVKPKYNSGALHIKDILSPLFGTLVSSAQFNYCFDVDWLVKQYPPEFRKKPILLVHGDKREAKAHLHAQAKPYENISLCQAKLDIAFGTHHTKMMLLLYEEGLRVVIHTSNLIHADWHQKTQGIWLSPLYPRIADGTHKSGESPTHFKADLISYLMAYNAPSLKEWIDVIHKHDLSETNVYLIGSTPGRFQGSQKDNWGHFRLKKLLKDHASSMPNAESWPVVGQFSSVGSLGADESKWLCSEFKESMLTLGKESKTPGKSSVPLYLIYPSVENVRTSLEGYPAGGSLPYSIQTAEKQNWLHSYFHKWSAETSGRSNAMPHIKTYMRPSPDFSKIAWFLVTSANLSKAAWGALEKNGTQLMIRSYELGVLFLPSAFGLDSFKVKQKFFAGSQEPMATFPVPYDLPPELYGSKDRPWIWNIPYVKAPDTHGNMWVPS
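Steps: enzyme plus compound, 15 min RT; add biotin/phosphotyrosine-FITC oligonucleotide (15 nM final), react 5 min; add donor/acceptor beads (10 ug/ml final), 10 min; read AlphaScreen. Tdp1 at 1 nM final.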
TDP1 cell noCPT – qHTS for Inhibitors of human tyrosyl-DNA phosphodiesterase 1 (TDP1): qHTS in cells in absence of CPT; DT40 Tdp1-/- hTDP1 cells, no CPT, ATP luminescence, 48 h; Potency, µM (series often up to 46.2 µM), most hits filed as inhibitors; hit rate 15% among 420,000; further: nearly all actives have a fitted effect of over 55% in size
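Luminescent ATP content (CellTiter-Glo) served as the growth readout. Knockout chicken DT40 cells expressing human TDP1 were exposed to compounds without camptothecin for a minimum 48 hr at 37 °C.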
TGFb inhibitor – inhibitors of TGF-b signaling; Potency, µM (highest dose often 46.1 µM), most hits filed as inhibitors; HepG2 CAGA-GFP TGF-b/SMAD3 reporter, GFP fluorescence, 18 h; TGF-beta stimulated, 500 pg/mL final; hit rate 1.2% among 410,000; further: nearly all actives have a fitted effect of over 65% in size
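GFP signal (ex488/em500-530) from TGF-beta-stimulated HEPG2 CAGA-GFP cells, 500 pg/mL final, 18 h at 37 degrees C in DMEM plus 1% FBS, normalized to unstimulated and DMSO-stimulated controls.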
HepG2 viability – kills HepG2 cells in TGF-b inhibitor counter-screen | Potency, µM (titrated, usually from 46.1 µM), most hits filed as cytotoxic | HepG2 CAGA-GFP viability, ATP luminescence, 18 h | hit rate 0.76% among 410,000
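HepG2 CAGA-GFP cells (1000/well, DMEM with 1% FBS) received compound, then TGF-beta at 500 pg/mL final, and were incubated 18 hours at 37 degrees C. Viability was read by CellTiter-Glo luminescence. Media-only wells were set as complete cell-killing and DMSO as no toxicity.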
Large screens that a line does not name were inactive. Shown are actives, neighbours in structure and some others; about 19% of the full set was active somewhere. Unless noted, the call rests on the fitted dose curve; in most records, active means well fitted curve in the direction sought with a large enough effect; inconclusive means small, poorly fitted or top-dose-only effect, or another doubt; inactive means no such curve, though single readings can be large; an effect the other way counts as inactive or inconclusive.

O=C(CCl)NC(Cc1ccccc1)C(=O)OCC(=O)c1ccc(-c2ccccc2)cc1 (centres undefined)	TDP1 cell CPT inconclusive, IL-1B inflam inh -86, TDP1 cell noCPT inconclusive, TGFb inhibitor inconclusive (no result: TDP1 block)
CC(=O)c1cnn(-c2c(Cl)cc(Cl)cc2Cl)c1C	TDP1 cell CPT 16.4µM, TDP1 cell noCPT 18.4µM
O=C(Cc1nnc(NC(=O)c2ccccc2)s1)N/N=C/c1cccc(O)c1	none (no result: TDP1 block)
Cc1cnn(C(=O)c2cc(-c3ccccc3)nc3ccccc23)c1	TGFb inhibitor inconclusive, HepG2 viability 10µM
O=C(COc1ccccc1[N+](=O)[O-])N(Cc1ccco1)C1CCS(=O)(=O)C1 (centres undefined)	none
CC(C)CCn1c(=O)c2ccccc2n2c(=S)[nH]nc12	TDP1 cell noCPT inconclusive
CC1=NN(c2ccc(C(F)(F)F)cn2)C(=O)C1	TDP1 cell CPT 23µM, TDP1 cell noCPT inconclusive, TGFb inhibitor inconclusive
CCOC(=O)N1CCN(C(=O)c2ccc3c(c2)sc2nc(-c4ccc(OC)cc4)cn23)CC1	TDP1 cell CPT inconclusive, TDP1 cell noCPT 23.1µM
CCOc1ccccc1NC(=O)C(OC(=O)c1ccc(CC)cc1)c1ccccc1 (centres undefined)	TDP1 cell CPT 16µM, TDP1 cell noCPT inconclusive
COc1ccc(C(=O)CC(=O)c2ccc(C(C)(C)C)cc2)cc1	TDP1 cell CPT inconclusive, TDP1 block 20µM, TDP1 cell noCPT inconclusive
Cc1ccc(NS(=O)(=O)c2ccc(-n3cccn3)cc2)nc1	none
Cc1cc(CC(=O)O)c(C)n1-c1ccc(Cl)cc1	TDP1 cell noCPT inconclusive (no result: IL-1B inflam inh, TGFb inhibitor, HepG2 viability)
O=C(N/N=C/c1ccccn1)c1cc(-c2ccc(Cl)s2)[nH]n1	TDP1 cell CPT 23.1µM, TDP1 cell noCPT 16.4µM, TGFb inhibitor inconclusive
Cc1cc(C)cc(OCC(=O)NC2CCCc3ccccc32)c1 (centres undefined)	TDP1 cell noCPT inconclusive
COc1cc(CNn2c(C)n[nH]c2=S)cc(Cl)c1OCc1ccc(F)cc1	none
COc1cc(C(=O)NC(c2ccccc2)c2ccccc2)cc(OC)c1C	TDP1 cell noCPT inconclusive
CC(Cc1cccs1)NC(=O)Nc1ccc([N+](=O)[O-])cc1 (centres undefined)	TDP1 cell CPT inconclusive, TDP1 cell noCPT 16.4µM, TGFb inhibitor inconclusive
Cc1ccc(NS(=O)(=O)c2cc(NC(=O)c3ccc4c(c3)NC(=O)CS4)ccc2Cl)c(C)c1	TDP1 cell CPT inconclusive, IL-1B inflam inh inconclusive, TDP1 cell noCPT 25.9µM, TGFb inhibitor inconclusive
NC(=O)CC(NC(=O)Cc1ccc(Br)cc1)c1ccc(NC2CCCC2)c([N+](=O)[O-])c1 (centres undefined)	TDP1 cell CPT inconclusive, TDP1 cell noCPT inconclusive
COc1cc(C(=O)N/N=C(\Cc2ncc[nH]2)c2ccccc2)cc(OC)c1OC	TDP1 cell CPT 2.1µM, TDP1 cell noCPT 5.2µM
CC(=O)Nc1ccc(NC(=O)C2CC(=O)N(Cc3ccco3)C2)cc1 (centres undefined)	none
Cc1ccc(CSc2nccc(-c3c(C)nc4ccccn34)n2)cc1	TDP1 cell CPT inconclusive, TDP1 cell noCPT 16µM
CC[C@H](C)N	none (no result: TDP1 cell CPT, IL-1B inflam inh, TDP1 cell noCPT, TGFb inhibitor, HepG2 viability)
O=C(c1cc(F)ccc1F)C1CCCN(C(=O)CCc2cnccn2)C1 (centres undefined)	none
O=C(COc1ccccc1)NCC(=O)Nc1ccncc1	none
Cc1ccc(-n2c(=O)c3sc4ccccc4c3n(C)c2=O)cc1F	none (no result: IL-1B inflam inh)
COc1cc2c(cc1OC)[C@@H]1Cc3cc4c(cc3[C@H](C2)N1C)OCO4	none
CCOC(=O)C1CCN(C(=O)COc2ccc(S(=O)(=O)N3CCOCC3)cc2C)CC1	none
CSc1ccc(CCNC(=O)Cn2c(C)c3cnn(-c4ccccc4)c(=O)c3c2C)cc1	TDP1 cell CPT inconclusive (no result: IL-1B inflam inh)
CC1CCC2(CC1)NC(=O)N(CC(=O)N1c3ccccc3CC1C)C2=O (centres undefined)	TDP1 cell CPT inconclusive
O=C(Nc1cccc2ccccc12)c1cnn2c1NC(=C1CC1)C=C2C(F)F	TDP1 cell CPT inconclusive, TDP1 cell noCPT inconclusive (no result: IL-1B inflam inh, TDP1 block)
Cn1c(=O)c2cc(NC(=O)NCc3ccc(F)cc3)ccc2n1C/C=C/c1ccccc1	TDP1 cell CPT 8.2µM, TDP1 cell noCPT 9.2µM (no result: TDP1 block)
CCOC(=O)C1=C(CSc2nc(-c3ccccc3)ccc2C#N)OC(N)=C(C#N)C1c1cccnc1 (centres undefined)	TDP1 cell CPT 2.91µM, TDP1 cell noCPT 4.61µM, TGFb inhibitor inconclusive
O=C(CN1C(=O)C2C3C=CC(C3)C2C1=O)Nc1ccc(S(=O)(=O)N2CCCCC2)cc1 (centres undefined)	TDP1 cell noCPT inconclusive
COc1ccc(-c2nn(-c3ccccc3)cc2/C=N/NC(=O)c2ccc(Br)o2)cc1	TDP1 cell CPT 20.6µM, TDP1 cell noCPT 20.6µM
COC(=O)c1ccc2c(c1)N(Cc1ccc(F)cc1)C(=O)c1ccccc1S2	none (no result: IL-1B inflam inh)
Cc1cc2cc(CCNS(=O)(=O)c3ccc(F)cc3)c(=O)[nH]c2cc1C	TDP1 cell CPT inconclusive, TDP1 cell noCPT inconclusive
CN(C)c1ccc(NC(=O)Cn2cc(S(=O)(=O)Cc3cccc(Cl)c3)c3ccccc32)cc1	TDP1 cell CPT inconclusive, TDP1 cell noCPT inconclusive (no result: IL-1B inflam inh)
Cc1cc(=O)oc2cc(N3C(=O)CC(Cc4ccccc4)C3=O)ccc12 (centres undefined)	none
COc1ccc(OC)c(Nc2cc3ccccc3c(=O)[nH]2)c1	TDP1 cell CPT 1.3µM, TDP1 cell noCPT 1.8µM (no result: TDP1 block)
CCCCN(Cc1cc2cc(OC)ccc2[nH]c1=O)C(=O)c1ccco1	TDP1 cell CPT inconclusive, TDP1 cell noCPT inconclusive
Cc1ccc(Cn2c(C)c(CNCCCc3ccccc3)c(C(=O)O)c2C)cc1	TDP1 cell CPT inconclusive, TDP1 cell noCPT inconclusive (no result: IL-1B inflam inh)
